Screens from PubChem BioAssay.
A selection: hits, their analogues and other compounds. The true share with any hit is near 1.5%.
PKA inh: inhibitors of human PKA kinase activity, primary screen, biochemical, ATP-depletion luminescence, Kemptide substrate; PKA Kemptide phosphorylation, Kinase-Glo ATP luminescence; inhibition, % at 6 µM; 0.1% of 65,000 active; AID 524, 2006;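 active = inhibition above the screen-wide mean inhibition plus 3 SD, cut at about 21% in these data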
ROCK2 blocker: inhibitors of human ROCK2 kinase, primary screen, biochemical, high-throughput, luminescence | Rho-associated protein kinase 2 (Homo sapiens), O75116 | purified ROCK2, Kinase-Glo ATP depletion luminescence | inhibition, % at 6 µM | 0.35% of 60,000 active;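 active = inhibition above the screen-wide mean inhibition plus 3 SD, cut at about 18% in these data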
JNK3 inh: JNK3 kinase activity inhibitors, primary screen, biochemical, human, purified enzyme; HTS; inhibition, % at 8 µM; 0.61% of 60,000 active; AID 746, 2007; in the data active = inhibition above about 17%
Target sequence (P53779 whole entry, looked up): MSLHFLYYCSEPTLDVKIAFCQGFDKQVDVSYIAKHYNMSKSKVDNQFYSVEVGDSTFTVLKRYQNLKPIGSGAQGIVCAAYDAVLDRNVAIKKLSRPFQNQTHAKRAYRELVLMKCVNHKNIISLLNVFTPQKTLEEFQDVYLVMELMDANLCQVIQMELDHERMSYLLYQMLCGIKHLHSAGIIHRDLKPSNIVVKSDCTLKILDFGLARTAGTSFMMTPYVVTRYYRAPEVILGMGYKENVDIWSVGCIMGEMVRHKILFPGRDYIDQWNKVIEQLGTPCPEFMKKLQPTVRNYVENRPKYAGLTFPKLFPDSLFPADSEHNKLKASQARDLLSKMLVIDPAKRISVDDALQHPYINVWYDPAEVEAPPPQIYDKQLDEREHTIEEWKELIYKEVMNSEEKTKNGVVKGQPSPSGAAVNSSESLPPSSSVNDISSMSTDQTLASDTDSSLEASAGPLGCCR
PLK1 PBD inh: Plk1 polo box domain binding inhibitors, primary screen, biochemical, fluorescence polarization | Plk1 PBD phosphopeptide binding | inhibition, %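 (tested at about 20 µM)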 | 0.13% of 97,000 active; in the data active = inhibition above about 34%, passing the limit was not always enough
FAK inh: FAK kinase inhibitors, primary screen, biochemical; biochemical FAK kinase activity assay; Focal adhesion kinase 1 (Homo sapiens), Q05397; 0.84% of 97,000 active; inhibition, %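 (tested at 7 µM)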; AID 727, 2007; in the data active = inhibition above about 19%
PLK1 inh: human PLK1 kinase inhibitors, primary screen, biochemical, TR-FRET | recombinant PLK1 kinase, TR-FRET peptide phosphorylation | inhibition, % at 10 µM | 0.53% of 97,000 active;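 active = inhibition of 50% or more in the single-concentration screen; inactive = inhibition below 50%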
Of the large screens only hits and unclear results are named; the others gave an inactive call.

COCCNC(=O)C(OC(=O)CC1Sc2ccccc2NC1=O)c1ccncc1 (stereo not given)	none (no result: ROCK2 blocker, JNK3 inh)
Cc1ccc(C(=O)c2c[nH]c(C(=O)NCc3cccnc3)c2)cc1	none (no result: PKA inh, ROCK2 blocker, JNK3 inh)
Fc1ccc(-c2nc3ccncc3[nH]2)cc1	PLK1 inh 65 (no result: PKA inh, ROCK2 blocker, JNK3 inh)
O=c1c2c([nH]c3ccc(Br)cc13)CCCC2	none (no result: PLK1 PBD inh, FAK inh, PLK1 inh)
CCCNC(=O)CS(=O)Cc1nc(-c2ccc(OC)cc2)oc1C (stereo not given)	PLK1 inh 67
Cc1nc(NCc2ccco2)c(C#N)c2c1COC(C)(C)C2	JNK3 inh 31 (no result: PLK1 PBD inh, FAK inh, PLK1 inh)
Cn1c(CSCc2ccccc2)nnc1SCC(=O)Nc1nccs1	PLK1 inh 56 (no result: PKA inh, ROCK2 blocker, JNK3 inh)
COc1ccc(C(=O)NCc2cn3c(C)csc3n2)cc1OC	JNK3 inh 17 (no result: PLK1 PBD inh, FAK inh, PLK1 inh)
NC(=O)c1cc(Br)cc2c3c([nH]c12)CCCC3	JNK3 inh 55
CCCCc1ccc(-c2nc(NC(=O)C3C4CCC(O4)C3C(=O)O)sc2C)cc1 (stereo not given)	none (no result: PKA inh, ROCK2 blocker, JNK3 inh)
Cc1ccc(-c2nc(CS(=O)CC(=O)NCCC(C)C)c(C)o2)cc1 (stereo not given)	PLK1 inh 67
COc1ccccc1NC(=O)CSc1nnc(-c2ccccc2)o1	PLK1 inh 58
Cn1c(CSCc2ccc(F)cc2)nnc1SCC(=O)Nc1nccs1	PLK1 inh 52
CSC1=NCCN1C(=O)COc1ccccc1	PLK1 inh 69
Cc1nn(Cc2ccc(Cl)cc2)c(C)c1NC(=O)C1CC=CCC1C(=O)O (stereo not given)	none
COc1cc(C(=O)NCc2cn3ccsc3n2)cc(OC)c1OC	JNK3 inh 24
CCOC(=O)c1c(N)n[nH]c1-c1ccc(OC)cc1	JNK3 inh 18
O=C(Nc1ccc2c(c1)OCO2)c1cnn2cccnc12	none
CCOc1cc(C2C(C(=O)N3CCCCC3)=C(C)NC3=C2C(=O)CCC3)cc(Br)c1O (stereo not given)	none
Cc1sc2c(c1C)c(=O)nc1scc(C)n12	none (no result: PKA inh, ROCK2 blocker, JNK3 inh)
CC(C)CNC(=O)c1ccc(Cl)c(Cl)c1	none (no result: PKA inh, ROCK2 blocker, JNK3 inh)
CCOC(=O)c1c(-c2ccccc2)[nH]c2ccc(O)cc12	JNK3 inh 42
CC1(C)CC(=O)C(C(=S)Nc2ccccc2)=C(NCCN2CCOCC2)C1	none (no result: PKA inh, ROCK2 blocker, JNK3 inh)
Cn1c(CSCc2ccc(Cl)c(Cl)c2)nnc1SCC(=O)Nc1nccs1	ROCK2 blocker 25
CCOC(=O)CSc1nc2c(sc3ccccc32)c(=O)n1CCCN1CCOCC1	JNK3 inh 24
COc1cc2c(cc1NC(=O)CC1SC(N3CCCC3)=NC1=O)oc1ccccc12 (stereo not given)	none
Cc1[nH]nc2c1C(c1ccsc1)C(C#N)=C(N)O2 (stereo not given)	PLK1 inh 52 (no result: PKA inh, ROCK2 blocker, JNK3 inh)
CC(=O)OC1c2ccccc2C(=O)N1Cc1ccccc1Cl (stereo not given)	none
c1ccc(Cn2ncc3c2ncn2nc(-c4ccncc4)nc32)cc1	PKA inh 48 (no result: PLK1 PBD inh, FAK inh, PLK1 inh)
CCC(=O)N1CCN(c2ccccc2NC(=O)c2ccc(OC)c(Cl)c2)CC1	none (no result: PKA inh, ROCK2 blocker, JNK3 inh)
CCOC(=O)c1n[nH]c2ccccc12	JNK3 inh 38 (no result: PLK1 PBD inh, FAK inh, PLK1 inh)
Cc1ccc(CN2C(=O)CCC2C(=O)NCc2ccco2)cc1 (stereo not given)	none
O=C(CSc1ncc(-c2ccc(F)cc2)[nH]1)Nc1cccc(O)c1	ROCK2 blocker 25
Cc1cc(C2C(C#N)=C(N)Oc3n[nH]c(C)c32)c(C)s1 (stereo not given)	none (no result: PKA inh, ROCK2 blocker, JNK3 inh)
COc1ccc(NC2CS(=O)(=O)CC2NCc2ccccc2)cc1 (stereo not given)	none (no result: PKA inh, ROCK2 blocker, JNK3 inh)
CCCCCCC1CCC(C(=O)NC(CCSC)C(=O)NC(C(=O)OC)C(C)C)CC1 (stereo not given)	none (no result: PKA inh, ROCK2 blocker, JNK3 inh)
CCc1nc(SCC(=O)N2CCC(C)CC2)c2c(=O)n(C)c(=O)n(C)c2n1	PLK1 inh 68
COc1ccc(-c2nc(CS(=O)CC(=O)NCc3ccc(Cl)cc3)c(C)o2)cc1 (stereo not given)	PLK1 inh 70
c1ccc(Cn2ncc3c2ncn2c(-c4ccncc4)nnc32)cc1	PKA inh 76 (no result: PLK1 PBD inh, FAK inh, PLK1 inh)
O=c1oc2ccc3ccccc3c2cc1-c1nc2ccccc2o1	FAK inh 19 (no result: PKA inh, ROCK2 blocker, JNK3 inh)
Cc1cc(NC(=O)c2cnn3cccnc23)nn1CC(=O)Nc1cccnc1	none
COC(=O)c1ccc(Cn2c(O)c(N=O)c3ccccc32)o1	JNK3 inh 20
CSc1c(-c2ccccc2)nc2ccc(Cl)cc2c1C(=O)O	none (no result: PKA inh, ROCK2 blocker, JNK3 inh)
CC(CN1CCCC(C(N)=O)C1)c1ccccc1 (stereo not given)	none
COc1ccc(NC(=O)CSc2nc3c(c(=O)[nH]2)CCC3)cc1OC	none
Cc1cc(C(=O)COC(=O)c2n[nH]c3ccccc23)c(C)n1C	none
Cc1ccc(/C=N/N2CCN(Cc3cccc4ccccc34)CC2)s1	none (no result: PKA inh, ROCK2 blocker, JNK3 inh, PLK1 PBD inh, FAK inh)
CCn1c(SCC(=O)N2CCCCC2)nc(O)cc1=O	none (no result: PKA inh, ROCK2 blocker, JNK3 inh)
Cn1c(SCC(=O)Nc2ccc(N3CCOCC3)cc2)nnc1-c1ccccc1	none
CCc1nc2sc3ccccc3c(=O)c2c(=O)n1CCOC	none (no result: PKA inh, ROCK2 blocker, JNK3 inh)
O=C(CN1C(=O)COc2ccccc21)N1CCCc2ccccc21	none
CC1(C)Cc2c(C#N)c(NCCCO)nc(-c3ccccc3)c2CO1	PLK1 inh 67
CCOC(=O)C(C)Oc1ccc(C2NC(=O)NC(C)=C2C(C)=O)cc1Br (stereo not given)	none
c1ccc(-n2nc3c(ccc4cnnc43)[nH]2)cc1	JNK3 inh 30
COCCn1c(CN2CC(C)CC(C)C2)nc2c1c(=O)n(C)c(=O)n2C (stereo not given)	PLK1 inh 68
COc1ccc(C2c3c(oc4ccccc4c3=O)C(=O)N2CCCN2CCOCC2)cc1 (stereo not given)	none
COc1ccc(C(=O)NCc2nc3ccccc3[nH]2)cc1OC	JNK3 inh 31
Cc1ccc(-c2nc(CS(=O)CC(=O)NCc3ccc(Cl)cc3)c(C)o2)cc1 (stereo not given)	PLK1 inh 69
Cc1[nH]nc2c1C(c1ccc(F)cc1)C(C#N)=C(N)O2 (stereo not given)	PLK1 inh 57
CC(C)N(C(=O)C(=O)c1cccn1-c1ccccc1C#N)C(C)C	none (no result: PKA inh, ROCK2 blocker, JNK3 inh)
CCc1ccc2c(COC(=O)c3n[nH]c4ccccc34)cc(=O)oc2c1	JNK3 inh 21
O=C(c1ccc(C(F)(F)F)cc1)N1CCCCC1	none (no result: PLK1 PBD inh, FAK inh, PLK1 inh)
O=C(Nc1cccc(O)c1)c1cnn2cccnc12	PLK1 inh 57 (no result: PKA inh, ROCK2 blocker, JNK3 inh)
Cc1[nH]nc2c1C(c1ccc(-c3ccccc3C#N)o1)C(C#N)=C(N)O2 (stereo not given)	ROCK2 blocker 40
Cc1[nH]nc2c1C(c1ccsc1C)C(C#N)=C(N)O2 (stereo not given)	PLK1 inh 61 (no result: PKA inh, ROCK2 blocker, JNK3 inh)
CCN1CCc2c(C#N)c(N3CCOCC3)nc(NCCO)c2C1	none
CCOc1cccc(CNc2ccc(O)cc2)c1OCc1ccccc1Cl	FAK inh 37 (no result: PKA inh, ROCK2 blocker, JNK3 inh)
